# Assay results reported in PubChem BioAssay (Tox21).
# Several values for one entry are separate records, joined by “and”; a condition that tells them apart may be missing. Identical values can stand only once. Inconclusive results are not listed. A call without a number means that no potency is given here. A structure can be active in one record and inactive in another. Activity calls are given as the source filed them. Calls follow the shape of the dose curve; as a rule, active = well fitted cell-killing curve with a large enough effect in the repeat runs; inconclusive = weak or mixed curves, or effect the other way; inactive = flat fitted curve, though single readings scatter.
# Test: qHTS RealTime-Glo MT Cell Viability Assay in HEK293 cells - 16 hour (AID 1224872); also: nearly all actives have a fitted effect of over 50% in size
# Conditions: RealTime-Glo luminescence; series mostly up to 76.8 µM
# Excerpt: National Center for Advancing Translational Sciences [NCATS]
# NIH Chemical Genomics Center [NCGC]
# U.S. Environmental Protection Agency [EPA]
# National Institutes of Environmental Health Sciences [NIEHS]
# National Toxicology Program [NTP]
# U.S. Food and Drug Administration [FDA]
# Measure of cell viability is critical in the cell-base assay. Analysis of cell viability is necessary for the characterization of cell responses to cytotoxic drugs and environmental stress. A RealTime-Glo MT Cell Viability Assay to monitor cell viability in real time of continues cell culture during 40 hours of compound treatment was used to screen Tox21 10K library compounds in Hek293 cells. The RealTime-Glo MT Cell Viability Assay is a nonlytic, homogeneous, bioluminescent method to measure cell viability in real time using a simple, plate-based method. The assay involves adding NanoLuc luciferase and a cell-permeant prosubstrate to cells in culture. Viable cells reduce the proprietary prosubstrate to generate a substrate for NanoLuc luciferase. This substrate diffuses from cells into the surrounding culture medium, where it is rapidly used by the NanoLuc Enzyme to produce a luminescent signal. The signal correlates with the number of viable cells, making the assay well suited for cytotoxicity studies.
# Tox21 Assay Protocol Summary:
# The mixture of Hek293 cell suspension and reagents were dispensed at 600cells/6 ul/well in 1536-well tissue culture treated black solid bottom plates using a Multidrop dispenser. After the assay plates were incubated at a 37 C/5% CO2 incubator for 5 hours, 23 nL of compounds dissolved in DMSO, positive and negative controls was transferred to the assay plate by a pintool work station. The plates were incubated at 37 C for 40 hours. The luminescence intensity were measured at 0h, 8h, 16h, 24h, 32h and 40h time points using ViewLux plate reader during compound treatment.
# Potency is read from the fitted curve at half-maximal effect.
row,SMILES,Potency
1,Nc1ccc(O)c([N+](=O)[O-])c1,inactive
2,CC(=O)Nc1c(I)c(NC(C)=O)c(I)c(C(=O)O)c1I,inactive
3,C=C1CC[C@H](O)C/C1=C\C=C1/CCC[C@]2(C)[C@@H]([C@H](C)CCCC(C)C)CC[C@@H]12,38.5 µM (active)
4,Cc1cccc(C)c1,inactive
5,O=S1(=O)OC(c2ccc(O)cc2)(c2ccc(O)cc2)c2ccccc21,inactive
6,CCCCCCCCCCCC[N+](C)(C)Cc1ccccc1,24.1 µM (active) and 23.8 µM (active) and 8.49 µM (active)
7,CCCCCCCC(=O)OCC(COC(=O)CCCCCCC)OC(=O)CCCCCCC,inactive
8,O=CC(=O)c1ccccc1,inactive
9,CC(=O)CCC(=O)O,inactive
10,CCOc1ccc(NC(C)=O)cc1,inactive
11,CC(=O)C(=O)O,inactive
12,C=C(C)C(=O)OCC(C)O (stereo not given),inactive
13,NC(CO)(CO)CO,inactive
14,CS(=O)(=O)OCCCCOS(C)(=O)=O,inactive
15,C/C=C/C=C/C(=O)O,inactive
16,O=C(O)c1ccccc1,inactive
17,Cc1cc(=O)oc2cc(O)ccc12,inactive
18,Cn1c(=O)c2c(ncn2C)n(C)c1=O,inactive
19,Nc1ccc(S(N)(=O)=O)cc1,inactive
20,CC/C(=C(\c1ccccc1)c1ccc(OCCN(C)C)cc1)c1ccccc1,34.6 µM (active) [middle of 5 runs]

row,SMILES,Potency
1,CC(C)c1c(C(=O)Nc2ccccc2)c(-c2ccccc2)c(-c2ccc(F)cc2)n1CC[C@@H](O)C[C@@H](O)CC(=O)O,inactive
2,O=c1[nH]cc(F)c(=O)[nH]1,inactive
3,Oc1ccccc1,inactive
4,NC(=O)c1cccnc1,inactive
5,CCCC[P+](CCCC)(CCCC)CCCC,21.8 µM (active)
6,NC1CCCCC1,inactive
7,Cc1c(C(=O)O)c(O)cc2c1C(=O)c1c(O)c([C@@H]3O[C@H](CO)[C@@H](O)[C@H](O)[C@H]3O)c(O)c(O)c1C2=O,inactive
8,CCCCCCc1ccc(O)cc1O,19.6 µM (active) and 11 µM (active)
9,COc1ccc(OC(F)(F)F)cc1CN[C@H]1CCCN[C@H]1c1ccccc1,49 µM (active)
10,C=CCc1ccc(O)c(OC)c1,inactive
11,Cc1ncc([N+](=O)[O-])n1CCO,inactive
12,CN(N=O)C(=O)N[C@@H]1[C@@H](O)[C@H](O)[C@@H](CO)O[C@@H]1O,inactive
13,CCCCOC(=O)c1ccc(O)cc1,24.8 µM (active) and inactive
14,CCCCCCCCCCCCCCCC[N+](C)(C)Cc1ccccc1,25.3 µM (active) and 28 µM (active)
15,CC(=O)CC(c1ccccc1)c1c(O)c2ccccc2oc1=O (stereo not given),inactive
16,CCc1nc(N)nc(N)c1-c1ccc(Cl)cc1,inactive
17,OC[C@H]1O[C@H](O[C@]2(CCl)O[C@H](CCl)[C@@H](O)[C@@H]2O)[C@H](O)[C@@H](O)[C@H]1Cl,inactive
18,CC1(C)O[C@@H]2C[C@H]3[C@@H]4CCC5=CC(=O)C=C[C@]5(C)[C@@]4(F)[C@@H](O)C[C@]3(C)[C@]2(C(=O)CO)O1,inactive
19,O=C(Nc1ncc([N+](=O)[O-])s1)c1cccs1,inactive
20,C1CCC(C(CC2CCCCN2)C2CCCCC2)CC1 (stereo not given),19 µM (active)
